Some test systems named below: SR leukemia; RPMI-8226 leukemia; OVCAR-8 ovarian; OVCAR-5 ovarian; OVCAR-4 ovarian; SK-OV-3 ovarian; IGROV1 ovarian; OVCAR-3 ovarian; HS 578T breast; NCI/ADR-RES ovarian.
Holding throughout (assay): NCI-60 one-dose screen, 48 h (100 = growth as untreated, 0 = no growth, -100 = all killed)
Holding throughout (details): 10 µM unless noted

This is part of a sample that, as a whole, favours compounds with a hit. Of some 83,000 tested, about 20% had one in any assay.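 For each line, cells grew in 96-well plates with the test compound present at a single concentration for 48 hours.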 A number with no mark means an inactive call. The source made the active and inactive calls. How the source made its calls: active means growth percent below 10; inactive means the rest.

With `CCCCCCCCCCCCC1CCC/C=C\CCC(=O)O1` (stereo not given), the growth was 71.4% in the assay with SR leukemia; 94% in the assay with RPMI-8226 leukemia; 100% with OVCAR-8 ovarian; 102% with OVCAR-5 ovarian; 109% with OVCAR-4 ovarian; 95.3% in the assay with SK-OV-3 ovarian. Also, the growth in the assay on IGROV1 ovarian was 102%; in the assay with OVCAR-3 ovarian it was 102%; in the assay with HS 578T breast, 107%; with NCI/ADR-RES ovarian it was 102%.

In the case of `Cc1cc(Nc2cccc(C(F)(F)F)c2)n2c(nc3ccccc32)c1C#N`, the growth is 31.6% in the assay on SR leukemia; 22.8% with RPMI-8226 leukemia; 43% with OVCAR-8 ovarian; 78% with OVCAR-5 ovarian; 34.6% with OVCAR-4 ovarian; 46.4% in the assay with SK-OV-3 ovarian. For the same molecule, the growth with IGROV1 ovarian was 57.6%; in the assay on OVCAR-3 ovarian it was 39.4%; in the assay on HS 578T breast it was 68.5%; with NCI/ADR-RES ovarian, 47.9%.

With `Clc1ccc(N2N=C(c3cccc(Nc4ccncc4)c3)CC2c2ccc3c(c2)OCO3)cc1` (stereo not given), the growth in the assay on SR leukemia was 6.11% (active); in the assay with RPMI-8226 leukemia, 44.1%; in the assay on OVCAR-8 ovarian, 26.7%; in the assay on OVCAR-5 ovarian, 73.9%; with OVCAR-4 ovarian, 44.7%; with SK-OV-3 ovarian, 54.8%. Also, the growth in the assay on IGROV1 ovarian is 20.7%; in the assay with OVCAR-3 ovarian it was 23.5%; with HS 578T breast, 68.9%; with NCI/ADR-RES ovarian, 31.2%.

With `CCN(CC)CCCC(Nc1c2ccc(Cl)cc2nc2ccc(OC)cc12)c1ccc(Cl)cc1` (stereo not given), the growth is -32.9% (active) with SR leukemia; -18.6% (active) in the assay with RPMI-8226 leukemia; -37.7% (active) with OVCAR-8 ovarian; 33.7% with OVCAR-5 ovarian; 20.3% with OVCAR-4 ovarian; 64.9% in the assay with SK-OV-3 ovarian. Further, the growth was -15.3% (active) in the assay with IGROV1 ovarian, -17.6% (active) with OVCAR-3 ovarian, -47.7% (active) with HS 578T breast and -13.3% (active) with NCI/ADR-RES ovarian.

For `Cc1[nH]c(C(=O)Nc2ccccc2OCc2cccc(C(=O)NCCN)c2)c(Cl)c1Cl`, the growth is -15.8% (active) in the assay on SR leukemia; 30.1% in the assay on RPMI-8226 leukemia; 37.9% in the assay on OVCAR-8 ovarian; 104% in the assay with OVCAR-5 ovarian; 98.1% in the assay with OVCAR-4 ovarian; 108% in the assay with SK-OV-3 ovarian. Also, the growth is 71.1% in the assay on IGROV1 ovarian, 76.4% in the assay on OVCAR-3 ovarian, 92.6% in the assay with HS 578T breast and 94.3% with NCI/ADR-RES ovarian.

In the case of `CCCCCCCC(=O)Nc1nc2[nH]c(CN3CCN(Cc4cccc(I)c4)CC3)c(CN3CCN(Cc4cccc(I)c4)CC3)c2c(=O)[nH]1`, the growth in the assay on SR leukemia is -43.4% (active); in the assay with RPMI-8226 leukemia, -22.5% (active); with OVCAR-8 ovarian, -49.6% (active); in the assay on OVCAR-5 ovarian, -66.1% (active); with OVCAR-4 ovarian, -89.8% (active); in the assay on SK-OV-3 ovarian it was -69.8% (active). For the same molecule, the growth with IGROV1 ovarian was -74% (active); in the assay on OVCAR-3 ovarian it was -95.8% (active); in the assay on HS 578T breast it was -40.9% (active); in the assay with NCI/ADR-RES ovarian, -51.1% (active).

Take `COc1ccc(C(O)c2cc3c(N)c(C(=O)Nc4cccc(Br)c4C)sc3nc2C)cc1` (stereo not given): the growth in the assay on SR leukemia was 1.86% (active); in the assay with RPMI-8226 leukemia, 7.3% (active); in the assay with OVCAR-8 ovarian, 17.4%; in the assay with OVCAR-5 ovarian, 39.6%; in the assay with OVCAR-4 ovarian, 47.4%; in the assay with SK-OV-3 ovarian it was 30.8%. For the same molecule, the growth with IGROV1 ovarian was 24.8%; in the assay with OVCAR-3 ovarian it was -14.4% (active); with HS 578T breast, 21.8%; with NCI/ADR-RES ovarian, 14.1%.

For the molecule `C#CC(=O)Nc1cccc2c1cc(C)n2-c1nc2c(c(NCc3ccccc3)n1)CCCC2`, the growth was -32.2% (active) in the assay with SR leukemia; -22.3% (active) with RPMI-8226 leukemia; -14% (active) in the assay with OVCAR-8 ovarian; -16% (active) in the assay on OVCAR-5 ovarian; -35.7% (active) in the assay with OVCAR-4 ovarian; -94.4% (active) in the assay with SK-OV-3 ovarian. In addition, the growth in the assay with IGROV1 ovarian was -28.1% (active); with OVCAR-3 ovarian, -9.24% (active); in the assay with HS 578T breast, -7.53% (active); in the assay on NCI/ADR-RES ovarian, 6.91% (active).

As for `CCn1cc(C2NC(=O)c3ccccc3N2)c2cccc(C)c21` (stereo not given), the growth in the assay on SR leukemia was -18.2% (active); in the assay with RPMI-8226 leukemia, 6.81% (active); in the assay with OVCAR-8 ovarian, 7.03% (active); in the assay on OVCAR-5 ovarian, 19.6%; in the assay on OVCAR-4 ovarian, 25.7%; with SK-OV-3 ovarian it was 32.9%. Also, the growth is 14.4% in the assay on IGROV1 ovarian, -44.9% (active) in the assay on OVCAR-3 ovarian, 7.22% (active) in the assay on HS 578T breast and 8.25% (active) with NCI/ADR-RES ovarian.

As to `COc1ccc(CNCCN2C(=O)c3ccc4c5c(ccc(c35)C2=O)C(=O)N(CCNCc2ccc(OC)cc2)C4=O)cc1`, the growth is -29.4% (active) in the assay on SR leukemia; -35.2% (active) in the assay on RPMI-8226 leukemia; -67.3% (active) in the assay on OVCAR-8 ovarian; -72.7% (active) with OVCAR-5 ovarian; -99.5% (active) in the assay on OVCAR-4 ovarian; -68.1% (active) in the assay with SK-OV-3 ovarian. Besides, the growth with IGROV1 ovarian was -58.4% (active); in the assay on OVCAR-3 ovarian, -95.5% (active); in the assay on HS 578T breast, -41.1% (active); with NCI/ADR-RES ovarian, -25.9% (active).

Consider `O=C(Nc1cccc(Cl)c1)Oc1c(Br)c(Br)c(Br)c(Br)c1Br`, for which the growth is 107% in the assay on SR leukemia; 73.2% in the assay with RPMI-8226 leukemia; 88.9% in the assay on OVCAR-8 ovarian; 102% in the assay with OVCAR-5 ovarian; 95.4% in the assay with OVCAR-4 ovarian; 62.6% in the assay on SK-OV-3 ovarian. The growth with IGROV1 ovarian was 107%; with OVCAR-3 ovarian, 88.5%; in the assay with HS 578T breast it was 84.3%; with NCI/ADR-RES ovarian, 96.4%.

For the molecule `Cc1nccc2c3ccc(OCc4cn(-c5ccc(Cl)cc5)nn4)cc3n(CCCc3ccccc3)c12`, the growth in the assay with SR leukemia is -34.1% (active); in the assay on RPMI-8226 leukemia, 7.63% (active); with OVCAR-8 ovarian it was -33.2% (active); in the assay with OVCAR-5 ovarian it was 43.4%; in the assay on OVCAR-4 ovarian, -51.1% (active); in the assay with SK-OV-3 ovarian, 53.2%. For the same molecule, the growth with IGROV1 ovarian is 34%; in the assay on OVCAR-3 ovarian it was 26.6%; in the assay on HS 578T breast, -35.7% (active); with NCI/ADR-RES ovarian, -44.1% (active).

For `CC1(C)CCCN1CCCN1c2ccccc2Sc2ccc(Cl)cc21`, the growth in the assay with SR leukemia was 35.7%; with RPMI-8226 leukemia, 28.6%; in the assay on OVCAR-8 ovarian, 95.8%; in the assay with OVCAR-5 ovarian it was 89.3%; with OVCAR-4 ovarian it was 53.2%; in the assay with SK-OV-3 ovarian, 75.5%. In addition, the growth in the assay with IGROV1 ovarian is 60.2%; in the assay on OVCAR-3 ovarian it was 68.5%; in the assay with HS 578T breast it was 76.6%; in the assay on NCI/ADR-RES ovarian it was 61%.

Consider `C=CCn1c(SCC(=O)Nc2ccc(C(=O)/C=C/c3cc(OC)c(OC)c(OC)c3)cc2)nnc1-c1cc(OC)c(OC)c(OC)c1`, for which the growth in the assay on SR leukemia was -5.4% (active); in the assay on RPMI-8226 leukemia it was -32.3% (active); with OVCAR-8 ovarian it was 28.4%; with OVCAR-5 ovarian, 95%; in the assay on OVCAR-4 ovarian it was 55.2%; with SK-OV-3 ovarian it was 76.5%. Besides, the growth with IGROV1 ovarian was 22.2%; in the assay with OVCAR-3 ovarian it was -21% (active); in the assay on HS 578T breast it was 69%; with NCI/ADR-RES ovarian it was 73%.
